In the supplement of paper PMC10849652:
The full data set covers some 7,900 targets. This sample favours those with a hit. About 0.6% of all pairs of compound and target were hits. Values without a mark were called inactive.

What was measured:
Assay in all cases: log2 fold change, soluble protein after heating vs DMSO (PISA); higher = thermal stabilisation; K562 cells, 10 uM, 30 min; active = over 0.2 and 3.5 SD of the protein, either way, in both replicates (recomputed)
erlotinib = compound: C#Cc1cccc(Nc2ncnc3cc(OCCOC)c(OCCOC)cc23)c1 [erlotinib]
Method in brief: (§1)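 K562 cells at 2×10^6 cells/mL were given 10 μM compound for 30 min. Aliquots then went through 3 min of heating across 48°C-58°C, were pooled, and were extracted in PBS with 0.5% NP-40 at 4°C, and the supernatant after 21,000xg for 90 min was quantified by TMTpro 16plex LC-MS/MS with channel sums equalised. Thermal stability relative to control samples, from duplicates, is given as log2 fold change.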

[1] = compound: C/C(=N\NC(=O)C1=CC(=CC=C1)S(=O)(=O)N2CCOCC2)/C3=C(C=CC(=C3)Cl)O
Method in brief: as §1

[2] = compound: C1=CC(=C(C=C1Cl)C2=NC3=NC=CN=C3C(=N2)NC4=CC=NC=C4)F
Method in brief: as §1

[3] = compound: C1=CC(=CC=C1C2=NC3=C(N2)C=C(C=C3)C(=O)N)OC4=CC=C(C=C4)Cl
Method in brief: as §1

[4] = compound: C1=CC2=C(C=CC(=C2)/C=C\3/C(=O)NC(=NCC4=CC=CS4)S3)N=C1
Method in brief: as §1

[5] = compound: C1=CC2=NC=CN=C2C=C1/C=C/3\C(=O)NC(=O)S3
Method in brief: as §1

[6] = compound: C1=CC=C(C=C1)C2=NC(=C(N2)C3=CC=NC=C3)C4=CC(=C(C=C4)Cl)O
Method in brief: as §1

[7] = compound: C1=CC=C2C(=C1)C3=NNC4=CC=CC(=C43)C2=O
Method in brief: as §1

[8] = compound: C1CCN(C1)C(=O)NC2=CC=CC(=C2)NC3=NC=C(C(=N3)NCCC4=CN=CN4)Br
Method in brief: as §1

[9] = compound: C1CN(CCC1(CC2=CC=C(C=C2)Cl)N)C3=NC=NC4=C3C=CN4
Method in brief: as §1

IRAK-1-4 Inhibitor I = compound: C1COCCN1CCN2C3=CC=CC=C3N=C2NC(=O)C4=CC(=CC=C4)[N+](=O)[O-] [IRAK-1-4 Inhibitor I]
Method in brief: as §1

ibrutinib = compound: C=CC(=O)N1CCC[C@@H](n2nc(-c3ccc(Oc4ccccc4)cc3)c3c(N)ncnc32)C1 [ibrutinib]
Method in brief: as §1

[10] = compound: CC(=O)c1cnc2ccc(-c3cc(Cl)c(O)c(Cl)c3)nc2c1N[C@H]1CC[C@H](CN(C)C)CC1
Method in brief: as §1

ralimetinib = compound: CC(C)(C)Cn1c(N)nc2ccc(-c3[nH]c(C(C)(C)C)nc3-c3ccc(F)cc3)nc21 [ralimetinib]
Method in brief: as §1

[11] = compound: CC(C)(O)CC(=O)NCCn1ccc2ncnc(Nc3ccc(Oc4cccc(C(F)(F)F)c4)c(Cl)c3)c21
Method in brief: as §1

[12] = compound: CC(C)C1=C2N=C(C=C(N2N=C1)NCC3=CC=CC=C3)NCCCCCCN
Method in brief: as §1

[13] = compound: CC(C)C[C@@H](C=O)NC(=O)[C@H](CC(C)C)NC(=O)[C@H](CC(C)C)NC(=O)OCc1ccccc1
Method in brief: as §1

pinometostat = compound: CC(C)N(C[C@H]1O[C@@H](n2cnc3c(N)ncnc32)[C@H](O)[C@@H]1O)[C@H]1C[C@@H](CCc2nc3cc(C(C)(C)C)ccc3[nH]2)C1 [pinometostat]
Method in brief: as §1

[14] = compound: CC1=C(C(CC(=O)N1)C2=CC=C(C=C2)C(F)(F)F)C(=O)NC3=C(C=C4C(=C3)C=NN4)F
Method in brief: as §1

[15] = compound: CC1=C(C2=C(C=C1)C(=O)C3=CC=CC=C3N2CCCN)C
Method in brief: as §1

UniProt Q9ULX6, sequence (Q9ULX6 whole entry, looked up): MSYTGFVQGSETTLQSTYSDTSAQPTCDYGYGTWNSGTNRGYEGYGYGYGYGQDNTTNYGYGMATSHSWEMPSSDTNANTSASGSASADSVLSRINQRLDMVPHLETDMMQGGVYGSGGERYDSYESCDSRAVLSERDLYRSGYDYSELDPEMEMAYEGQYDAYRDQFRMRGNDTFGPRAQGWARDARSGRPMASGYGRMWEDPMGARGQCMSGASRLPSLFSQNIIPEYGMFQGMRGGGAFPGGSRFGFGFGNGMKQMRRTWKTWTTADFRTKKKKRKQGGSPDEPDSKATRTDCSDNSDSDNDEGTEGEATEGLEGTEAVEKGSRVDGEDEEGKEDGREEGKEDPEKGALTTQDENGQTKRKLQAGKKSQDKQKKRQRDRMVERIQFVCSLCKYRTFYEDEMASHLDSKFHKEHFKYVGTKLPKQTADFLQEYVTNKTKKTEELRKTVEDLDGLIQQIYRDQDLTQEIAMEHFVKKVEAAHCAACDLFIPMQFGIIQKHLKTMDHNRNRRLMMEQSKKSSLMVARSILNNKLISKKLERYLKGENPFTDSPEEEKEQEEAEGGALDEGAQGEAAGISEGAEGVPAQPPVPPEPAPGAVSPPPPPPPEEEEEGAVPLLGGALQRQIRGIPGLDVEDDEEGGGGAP
UniProt P08758, sequence (P08758 whole entry, looked up): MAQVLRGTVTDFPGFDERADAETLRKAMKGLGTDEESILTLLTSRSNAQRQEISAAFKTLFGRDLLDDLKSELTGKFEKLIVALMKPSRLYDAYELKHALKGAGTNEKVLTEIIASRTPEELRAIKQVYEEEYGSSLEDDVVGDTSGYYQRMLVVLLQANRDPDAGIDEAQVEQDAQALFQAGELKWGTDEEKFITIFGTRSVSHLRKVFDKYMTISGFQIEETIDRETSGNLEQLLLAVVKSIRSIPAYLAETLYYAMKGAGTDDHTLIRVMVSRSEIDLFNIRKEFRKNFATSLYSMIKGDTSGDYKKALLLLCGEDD
UniProt P11117, sequence (P11117 whole entry, looked up): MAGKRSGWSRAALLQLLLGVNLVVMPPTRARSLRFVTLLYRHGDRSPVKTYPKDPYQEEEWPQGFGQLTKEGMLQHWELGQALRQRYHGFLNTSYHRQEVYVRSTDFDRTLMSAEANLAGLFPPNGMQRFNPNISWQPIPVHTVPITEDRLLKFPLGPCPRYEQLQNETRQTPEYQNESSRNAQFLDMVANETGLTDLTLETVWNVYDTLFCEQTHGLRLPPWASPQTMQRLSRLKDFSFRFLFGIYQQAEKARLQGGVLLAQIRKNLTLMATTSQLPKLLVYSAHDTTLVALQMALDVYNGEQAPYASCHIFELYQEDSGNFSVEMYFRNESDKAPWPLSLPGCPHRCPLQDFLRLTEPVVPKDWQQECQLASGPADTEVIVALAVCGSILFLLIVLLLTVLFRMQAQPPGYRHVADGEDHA
UniProt Q9NYF8, sequence (Q9NYF8 whole entry, looked up): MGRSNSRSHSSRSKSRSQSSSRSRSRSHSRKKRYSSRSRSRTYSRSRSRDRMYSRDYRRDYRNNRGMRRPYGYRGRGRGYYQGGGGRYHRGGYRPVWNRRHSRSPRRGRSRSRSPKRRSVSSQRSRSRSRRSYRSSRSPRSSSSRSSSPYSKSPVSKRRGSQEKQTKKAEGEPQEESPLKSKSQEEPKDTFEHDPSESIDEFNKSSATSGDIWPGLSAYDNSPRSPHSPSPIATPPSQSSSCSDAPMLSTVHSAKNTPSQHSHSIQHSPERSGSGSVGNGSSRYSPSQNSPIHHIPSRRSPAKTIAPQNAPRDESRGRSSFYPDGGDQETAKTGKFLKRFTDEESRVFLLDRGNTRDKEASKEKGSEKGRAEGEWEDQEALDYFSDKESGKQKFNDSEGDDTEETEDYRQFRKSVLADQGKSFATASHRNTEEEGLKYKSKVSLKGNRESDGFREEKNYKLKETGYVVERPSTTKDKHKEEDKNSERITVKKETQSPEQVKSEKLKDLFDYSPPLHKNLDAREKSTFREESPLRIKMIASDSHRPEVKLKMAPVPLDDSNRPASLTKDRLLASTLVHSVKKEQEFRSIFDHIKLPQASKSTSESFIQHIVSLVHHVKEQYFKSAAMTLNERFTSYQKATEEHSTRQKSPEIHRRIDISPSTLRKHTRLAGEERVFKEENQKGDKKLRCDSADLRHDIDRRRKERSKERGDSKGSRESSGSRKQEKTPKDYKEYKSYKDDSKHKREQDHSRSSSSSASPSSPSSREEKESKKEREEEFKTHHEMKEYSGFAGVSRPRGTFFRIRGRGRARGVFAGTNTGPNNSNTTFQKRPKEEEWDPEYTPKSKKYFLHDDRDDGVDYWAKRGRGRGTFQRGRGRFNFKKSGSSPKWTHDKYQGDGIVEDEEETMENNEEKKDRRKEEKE
UniProt P42330, sequence (P42330 whole entry, looked up): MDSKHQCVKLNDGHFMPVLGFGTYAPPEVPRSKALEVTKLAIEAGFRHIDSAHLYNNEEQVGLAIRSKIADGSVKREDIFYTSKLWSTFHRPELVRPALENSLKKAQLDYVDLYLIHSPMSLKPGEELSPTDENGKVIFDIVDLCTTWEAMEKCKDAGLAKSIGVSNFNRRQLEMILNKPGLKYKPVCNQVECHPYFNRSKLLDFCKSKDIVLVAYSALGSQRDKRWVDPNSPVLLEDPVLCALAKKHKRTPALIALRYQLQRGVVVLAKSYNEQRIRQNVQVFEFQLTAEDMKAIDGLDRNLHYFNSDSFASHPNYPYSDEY
UniProt Q8NFV4, sequence (Q8NFV4 whole entry, looked up): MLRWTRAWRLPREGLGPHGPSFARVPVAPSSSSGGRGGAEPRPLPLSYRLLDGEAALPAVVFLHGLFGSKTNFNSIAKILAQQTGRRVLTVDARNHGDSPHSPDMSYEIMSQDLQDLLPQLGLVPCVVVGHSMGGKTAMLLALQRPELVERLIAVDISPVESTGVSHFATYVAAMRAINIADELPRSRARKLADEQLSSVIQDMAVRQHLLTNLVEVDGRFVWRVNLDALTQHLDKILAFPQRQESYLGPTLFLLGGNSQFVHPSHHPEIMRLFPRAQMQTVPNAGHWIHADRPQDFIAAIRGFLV
UniProt Q4G176, sequence (Q4G176 whole entry, looked up): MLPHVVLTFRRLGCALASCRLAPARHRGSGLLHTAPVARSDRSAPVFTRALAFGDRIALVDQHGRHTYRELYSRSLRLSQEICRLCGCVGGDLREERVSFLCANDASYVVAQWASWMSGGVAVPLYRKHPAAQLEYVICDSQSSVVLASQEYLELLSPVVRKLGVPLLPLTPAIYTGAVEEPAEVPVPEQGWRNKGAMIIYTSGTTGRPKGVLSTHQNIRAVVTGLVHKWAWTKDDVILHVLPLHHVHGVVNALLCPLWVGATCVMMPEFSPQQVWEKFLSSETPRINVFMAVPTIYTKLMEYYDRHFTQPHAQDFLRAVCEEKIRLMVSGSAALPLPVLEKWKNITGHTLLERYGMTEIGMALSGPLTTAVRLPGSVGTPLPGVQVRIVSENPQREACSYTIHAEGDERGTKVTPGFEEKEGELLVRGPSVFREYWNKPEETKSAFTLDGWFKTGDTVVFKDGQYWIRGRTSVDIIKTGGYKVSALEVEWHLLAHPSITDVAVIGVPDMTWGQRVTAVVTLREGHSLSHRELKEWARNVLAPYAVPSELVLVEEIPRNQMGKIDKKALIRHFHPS
UniProt Q02252, sequence (Q02252 whole entry, looked up): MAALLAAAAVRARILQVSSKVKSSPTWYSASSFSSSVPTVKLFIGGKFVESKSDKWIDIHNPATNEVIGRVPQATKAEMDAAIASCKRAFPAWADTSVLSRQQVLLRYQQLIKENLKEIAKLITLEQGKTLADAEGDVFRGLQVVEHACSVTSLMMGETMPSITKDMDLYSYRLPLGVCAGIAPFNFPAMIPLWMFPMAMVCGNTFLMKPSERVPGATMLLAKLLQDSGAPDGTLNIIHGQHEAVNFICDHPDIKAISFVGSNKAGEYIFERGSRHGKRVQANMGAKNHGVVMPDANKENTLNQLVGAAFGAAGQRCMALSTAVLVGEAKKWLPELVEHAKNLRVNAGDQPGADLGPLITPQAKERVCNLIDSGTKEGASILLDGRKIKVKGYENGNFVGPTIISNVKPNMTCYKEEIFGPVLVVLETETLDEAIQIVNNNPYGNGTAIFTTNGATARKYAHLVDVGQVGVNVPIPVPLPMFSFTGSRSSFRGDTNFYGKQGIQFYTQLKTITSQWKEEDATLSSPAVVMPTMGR
UniProt P56385, sequence (P56385 whole entry, looked up): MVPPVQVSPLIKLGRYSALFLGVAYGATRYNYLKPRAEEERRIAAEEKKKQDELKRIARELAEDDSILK
UniProt Q9UKG1, sequence (Q9UKG1 whole entry, looked up): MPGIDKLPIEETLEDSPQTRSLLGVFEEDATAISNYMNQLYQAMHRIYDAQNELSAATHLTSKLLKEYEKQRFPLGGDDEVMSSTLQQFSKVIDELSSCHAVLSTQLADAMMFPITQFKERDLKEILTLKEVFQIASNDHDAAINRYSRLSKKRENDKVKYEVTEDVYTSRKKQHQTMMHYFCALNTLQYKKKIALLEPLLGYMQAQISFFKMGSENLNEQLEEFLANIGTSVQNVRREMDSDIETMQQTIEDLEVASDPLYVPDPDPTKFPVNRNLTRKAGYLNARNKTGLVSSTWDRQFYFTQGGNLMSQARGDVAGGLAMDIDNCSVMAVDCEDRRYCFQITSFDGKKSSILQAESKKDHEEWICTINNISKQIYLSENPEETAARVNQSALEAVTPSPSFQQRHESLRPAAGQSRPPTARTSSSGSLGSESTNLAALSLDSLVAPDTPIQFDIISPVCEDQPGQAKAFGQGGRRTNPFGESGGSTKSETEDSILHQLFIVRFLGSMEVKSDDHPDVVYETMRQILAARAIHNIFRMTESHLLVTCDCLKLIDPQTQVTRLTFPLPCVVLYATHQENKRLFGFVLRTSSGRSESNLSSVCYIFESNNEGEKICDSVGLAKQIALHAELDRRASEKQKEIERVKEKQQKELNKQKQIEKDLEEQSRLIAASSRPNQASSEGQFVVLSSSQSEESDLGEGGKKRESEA

Target	log2 fold change (erlotinib)	log2 fold change [1]	log2 fold change [2]	log2 fold change [3]	log2 fold change [4]	log2 fold change [5]	log2 fold change [6]	log2 fold change [7]	log2 fold change [8]	log2 fold change [9]	log2 fold change (IRAK-1-4 Inhibitor I)	log2 fold change (ibrutinib)	log2 fold change [10]	log2 fold change (ralimetinib)	log2 fold change [11]	log2 fold change [12]	log2 fold change [13]	log2 fold change (pinometostat)	log2 fold change [14]	log2 fold change [15]
ABHD11 (UniProt Q8NFV4)	0.03	-0.041	0.078	-0.033	0.113	-0.067	0.045	0.043	-0.079	0.01	-0.031	0.031	-0.007	-0.123	-0.006	-0.043	0.068	-0.027	-0.016	0.026
ALDH6A1 (UniProt Q02252)	0.067	-0.02	0.061	-0.144	0.074	-0.043	0.038	-0.038	-0.03	0.043	0.004	-0.023	-0.041	0.019	-0.155	-0.068	-0.002	-0.01	-0.004	0.018
ACSL5 isoform 3 (UniProt Q9ULC5)	0.044	0.039	-0.021	0.028	-0.029	-0.011	-0.007	0.047	-0.003	0.061	0.02	0.03	-0.017	-0.03	0.014	-0.354 (active)	-0.001	0.095	0.049	0.088
ACSF3 (UniProt Q4G176)	0.07	-0.066	0.057	-0.155	-0.104	0.04	0.028	0.022	-0.001	-0.038	0.05	-0.088	-0.129	-0.004	-0.063	-0.138	0.077	0.011	-0.061	0.023
APPL1 (UniProt Q9UKG1)	-0.049	0.162	0.055	0.012	0.055	0.016	0.038	-0.029	0.014	0.003	0.016	-0.067	-0.074	-0.024	0.037	0.006	0.069	0.059	-0.15	-0.011
AKAP8L (UniProt Q9ULX6)	0.001	0.085	0.074	0.026	-0.006	-0.058	-0.054	-0.027	-0.053	0.031	-0.076	-0.001	-0.128	0.091	-0.091	-0.299	0.106	-0.018	0.024	-0.34
ACP2 (UniProt P11117)	0.031	0.004	0.061	0.019	0.019	-0.01	0.022	-0.022	-0.003	0.045	0.047	0.033	-0.012	-0.012	-0.03	-0.205	-0.026	0.027	0.02	-0.006
BMP2K (UniProt Q9NSY1)	0.079	-0.16	-0.016	-0.024	0.178	-0.042	-0.012	0.388 (active)	0.353	-0.061	0.003	0.071	0.559 (active)	0.058	-0.028	-0.027	0.085	-0.008	0.023	-0.009
AKR1C3 (UniProt P42330)	0.063	0.067	0.117	-0.095	0.02	0.067	0.796 (active)	-0.022	0.031	0.044	0.072	-0.108	0.015	0.085	0.265	0.025	-0.149	-0.069	-0.064	-0.049
ACP1 isoform 2 (UniProt P24666)	0.072	0.011	0.038	0.024	0.029	-0.008	-0.018	0	0.004	-0.039	-0.082	-0.028	-0.013	0.009	-0.264 (active)	-0.109	-0.039	0.073	-0.061	-0.296 (active)
BOP1 (UniProt Q14137)	-0.003	0.038	-0.144	0	-0.053	0.041	-0.153	-0.014	0.043	0.036	-0.039	0.01	-0.083	0.041	0.119	-0.068	0.031	0.021	0.01	-0.078
ABHD16A (UniProt O95870)	-0.036	0.02	-0.048	0.161	0.208	-0.094	0.036	0.009	-0.005	0.023	-0.039	0.043	-0.026	0.047	0.361 (active)	0.656 (active)	0.064	-0.009	-0.064	0.012
ANXA5 (UniProt P08758)	-0.012	0.1	0.06	-0.039	0.009	0.002	0.013	0.038	0.022	-0.012	-0.013	-0.05	-0.019	-0.018	-0.006	-0.069	0.017	-0.026	0	0.032
ATP5ME (UniProt P56385)	0.013	0.037	0.136	-0.007	0.085	0.051	0.023	0.002	-0.051	0.013	-0.003	-0.002	-0.019	-0.04	-0.044	0.031	0.011	-0.036	0.011	0.039
AP2A1 (UniProt O95782)	-0.019	0.012	-0.035	0.003	-0.041	0.003	0.057	-0.381 (active)	-0.527 (active)	-0.038	-0.054	0.01	-0.14	0.052	0.027	0.023	-0.06	0	0.01	0.081
BCLAF1 (UniProt Q9NYF8)	0.036	0.075	-0.046	0.082	-0.304	-0.018	0.143	-0.063	-0.089	-0.15	-0.265	0.016	-0.503 (active)	0.124	0.094	-0.353	-0.027	-0.039	0.021	-0.076
